Assay results published in PubChem BioAssay.
Calls of active or inactive are those of the source.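 Rule for the calls, unless noted: active = compounds that lower survival of HCT116 colon cancer cells in the luminescence readout, no numeric limit stated; inactive = the rest.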

Tests used:
[1] = stimulators of nuclear beta-catenin in C2C12, primary screen, imaging, WNT3A-conditioned medium, mouse C2C12, NPC library (AID 1117326; in the data active = nuclear beta-catenin stimulation mostly above about 4.2%, no sharp cut-off; inactive = mostly below about 10%; note: reference of the scale not given here); settings: stronger effect = higher value
[2] = stimulators of insulin release from INS-1E, primary screen, cell-based, 5 mM glucose, NPC library (AID 1117329;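 active = compound raises insulin release from rat beta cells at 5 mM glucose, no numeric limit stated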; note: reference of the scale not given here); settings: rat INS-1E insulin secretion, at 10 µM, stronger effect = higher value
[3] = growth inhibition of GSK3B-pretreated HCT116 cells – cell-based, CellTiter-Glo, 0.2 to 20 µM (AID 1117336;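 active = compounds lowering colon cancer cell viability after pretreatment blocking the GSK3B kinase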); settings: HCT116 viability after GSK3B inhibitor, at 20 µM, stronger effect = higher value
[4] = inhibition of endothelial tube formation, primary screen, imaging, VEGF stimulated, CD31 staining, tube area, NPC library (AID 1117340;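 active = compound that reduces growth-factor-driven endothelial tube area in a mixed cell culture, no cutoff stated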); settings: VEGF-stimulated ADSC/ECFC co-culture, at 10 µM, stronger effect = higher value
[5] = glucagon-like peptide 1 release enhancers, primary assay, NCI-H716 cell line, NPC library (AID 1117341;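 active = compound raises GLP1 secretion from the human gut endocrine cells, with no numeric limit stated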; note: reference of the scale not given here); settings: NCI-H716 cells, at 10 µM, stronger effect = higher value
[6] = HCT116 colon cancer cell growth inhibition, primary screen, CellTiter-Glo luminescence, NPC library (AID 1117342); settings: at 20 µM (top of the series)
[7] = CellTiter-Glo luminescent readout of SW480 viability loss, NPC library primary (AID 1117343;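 active = compounds that lower viability of the colon cancer cells in the luminescence readout, with no numeric limit stated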); settings: CellTiter-Glo luminescence; at 20 µM (top of the series)
[8] = decreased DLD-1 cellular survival, CellTiter-Glo luminescent readout, NPC compound collection, primary HTS (AID 1117346;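 active = compounds that lower survival of DLD-1 colon cancer cells in the luminescence readout, no cutoff given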); settings: DLD-1 viability, CellTiter-Glo luminescence; at 20 µM (top of the series)

CN1CCC(N(Cc2ccccc2)c2ccccc2)CC1
inactive: nuclear beta-catenin stimulation ([1]; at 10 µM) 0.1% | insulin secretion stimulation [2] 14.1% | viability decrease [3] 24.8% | tube area decrease [4] -0.1% | GLP1 secretion stimulation [5] 14.3% | inhibition of viability [6] 41.7% | viability decrease (inhibition) [7] 48.7% | viability decrease (inhibition) [8] 23.2%
-3%: nuclear beta-catenin stimulation ([1]; stimulation, at 2 µM)

CC(C)(C)c1cc(O)ccc1O
2.2%: nuclear beta-catenin stimulation ([1]; stimulation, at 2 µM)
active: tube area decrease [4] 50.3%
inactive: nuclear beta-catenin stimulation ([1]; at 10 µM) 2.1% | insulin secretion stimulation [2] 0% | viability decrease [3] 11.8% | GLP1 secretion stimulation [5] -1% | inhibition of viability [6] -45.9% | viability decrease (inhibition) [7] 17.3% | viability decrease (inhibition) [8] -12%

C#CCOC(C(=O)OCCN(C)C)(c1ccccc1)c1ccccc1
active: insulin secretion stimulation [2] 28.7%
0.9%: nuclear beta-catenin stimulation ([1]; stimulation, at 2 µM)
inactive: nuclear beta-catenin stimulation ([1]; at 10 µM) 2.7% | viability decrease [3] -8.15% | tube area decrease [4] 36.7% | GLP1 secretion stimulation [5] 5.3% | inhibition of viability [6] -6.2% | viability decrease (inhibition) [7] 17.1% | viability decrease (inhibition) [8] -1.8%

NCC(O)c1cccc(O)c1 (configuration not stated)
inactive: nuclear beta-catenin stimulation ([1]; at 10 µM) -0.9% | insulin secretion stimulation [2] 0.5% | viability decrease [3] -15% | tube area decrease [4] -16.5% | GLP1 secretion stimulation [5] 2.9% | inhibition of viability [6] 4.5% | viability decrease (inhibition) [7] 4.3% | viability decrease (inhibition) [8] 5.4%
0.5%: nuclear beta-catenin stimulation ([1]; stimulation, at 2 µM)

COCC(=O)N(c1c(C)cccc1C)C(C)C(=O)OC (configuration not stated)
0.5%: nuclear beta-catenin stimulation ([1]; stimulation, at 2 µM)
inactive: nuclear beta-catenin stimulation ([1]; at 10 µM) 0.1% | insulin secretion stimulation [2] -1.7% | viability decrease [3] -0.7% | tube area decrease [4] -6.8% | GLP1 secretion stimulation [5] 1.9% | inhibition of viability [6] -27% | viability decrease (inhibition) [7] 1.1% | viability decrease (inhibition) [8] 8.85%

CN1CCc2cc(Cl)c(O)cc2[C@H]2c3ccccc3CC[C@@H]21
inactive: nuclear beta-catenin stimulation ([1]; at 10 µM) 1.9% | viability decrease [3] 16.1% | tube area decrease [4] 24.1% | GLP1 secretion stimulation [5] 5.5% | inhibition of viability [6] 28.5% | viability decrease (inhibition) [7] 46.5% | viability decrease (inhibition) [8] 21.2%
active: insulin secretion stimulation [2] 20.2%
2.3%: nuclear beta-catenin stimulation ([1]; stimulation, at 2 µM)

O=C(O)c1cc(Oc2ccc(C(F)(F)F)cc2Cl)ccc1[N+](=O)[O-]
inactive: nuclear beta-catenin stimulation ([1]; at 10 µM) 1.4% | insulin secretion stimulation [2] 4.1% | viability decrease [3] -10.9% | tube area decrease [4] 0.3% | GLP1 secretion stimulation [5] 3.1% | inhibition of viability [6] 9.4% | viability decrease (inhibition) [7] -9.4% | viability decrease (inhibition) [8] -3.5%
0.5%: nuclear beta-catenin stimulation ([1]; stimulation, at 2 µM)

C1CCC(NC2CCCCC2)CC1
2%: nuclear beta-catenin stimulation ([1]; stimulation, at 2 µM)
inactive: nuclear beta-catenin stimulation ([1]; at 10 µM) 1.5% | insulin secretion stimulation [2] 1.3% | viability decrease [3] -4.15% | tube area decrease [4] -1.6% | GLP1 secretion stimulation [5] 0.1% | inhibition of viability [6] 7.9% | viability decrease (inhibition) [7] -22% | viability decrease (inhibition) [8] -4.45%
